Laboratory results from PubChem BioAssay (NCATS).
Results filed as inconclusive are left out. A number with no mark means an inactive call. The source made the active and inactive calls. Unless noted, calls follow the shape of the dose curve; as a rule, active = well fitted inhibition curve with a large enough effect; inconclusive = small, poorly fitted or top-dose-only effect; inactive = no such curve, though single readings can be large or run the other way.

Biological target: Atrial natriuretic peptide receptor 2 (Homo sapiens) (UniProt P20594)
Assay: Natriuretic polypeptide receptor (hNpr2) antagonism - Pilot subtype selectivity assay (AID 1347050; calls by dose curve; also: potency is read from the fitted curve at half-maximal effect; as to activity change, negative = inhibition: % is scaled to controls: 0 for no effect and ±100 for the full control effect)
Conditions: NPR2-expressing cells, cGMP antagonist-mode read-out; series mostly up to 38.3 µM; activity change, negative = inhibition: at the top concentration
In short: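 cGMP-sensor HEK293/hNpr2 cells; 2% GloSensor reagent 2 h RT; compounds 30 min; baseline luminescence read; 1 nM hNppC agonist 20 min RT; final luminescence read by CCD camera. Antagonism = reduced post-agonist signal.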

Atrial natriuretic peptide receptor 2 (Homo sapiens), sequence (P20594 whole entry, looked up): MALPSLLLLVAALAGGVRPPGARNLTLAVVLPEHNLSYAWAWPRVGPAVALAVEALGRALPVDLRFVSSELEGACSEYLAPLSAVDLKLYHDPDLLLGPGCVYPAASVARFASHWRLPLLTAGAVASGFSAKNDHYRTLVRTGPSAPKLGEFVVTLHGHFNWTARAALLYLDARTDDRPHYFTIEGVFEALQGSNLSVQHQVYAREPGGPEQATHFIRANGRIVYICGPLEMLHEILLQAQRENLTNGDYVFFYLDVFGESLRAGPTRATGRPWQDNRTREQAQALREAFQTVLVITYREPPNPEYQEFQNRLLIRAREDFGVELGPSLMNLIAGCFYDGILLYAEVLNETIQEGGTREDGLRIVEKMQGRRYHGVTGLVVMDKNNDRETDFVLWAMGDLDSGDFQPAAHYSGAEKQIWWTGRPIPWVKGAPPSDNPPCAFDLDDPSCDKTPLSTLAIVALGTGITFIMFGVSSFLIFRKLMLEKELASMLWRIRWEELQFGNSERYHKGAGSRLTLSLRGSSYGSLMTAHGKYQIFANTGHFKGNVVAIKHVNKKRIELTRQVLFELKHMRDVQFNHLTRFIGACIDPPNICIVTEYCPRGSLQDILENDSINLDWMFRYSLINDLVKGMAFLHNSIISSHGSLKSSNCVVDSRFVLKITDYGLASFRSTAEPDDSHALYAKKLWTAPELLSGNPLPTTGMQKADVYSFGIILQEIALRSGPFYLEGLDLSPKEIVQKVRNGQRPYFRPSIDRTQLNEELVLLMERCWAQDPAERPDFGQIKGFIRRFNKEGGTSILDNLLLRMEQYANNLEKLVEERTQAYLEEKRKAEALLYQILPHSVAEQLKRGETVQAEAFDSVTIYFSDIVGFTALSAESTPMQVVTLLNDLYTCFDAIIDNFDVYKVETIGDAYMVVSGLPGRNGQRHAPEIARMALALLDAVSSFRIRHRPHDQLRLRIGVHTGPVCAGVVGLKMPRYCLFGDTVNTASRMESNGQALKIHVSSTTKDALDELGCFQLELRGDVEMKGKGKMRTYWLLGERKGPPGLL

Structure (SMILES)	activity change, negative = inhibition [%]	Potency
CSc1ccc(C(=O)c2[nH]c(=O)[nH]c2C)cc1	-4.74	
Nc1ncn([C@@H]2O[C@H](CO)[C@@H](O)[C@H]2O)c(=O)n1	12.3	
c1ccc2c(c1)CCCC2C1=NCCN1 (centres undefined)	1.89	
CC(C)(C)NCC(O)c1cc(O)cc(O)c1 (centres undefined)	5.46	
CN(C)[C@@H]1C(=O)C(C(N)=O)=C(O)[C@@]2(O)C(=O)C3=C(O)c4c(O)ccc(Cl)c4[C@@H](O)[C@H]3C[C@@H]12	-2.23	
C[n+]1cc2c3c(ccc2c2ccc4cc5c(cc4c21)OCO5)OCO3		2.61 µM (active)
CN(C)CC[C@@H](c1ccc(Br)cc1)c1ccccn1	-24.4	
COc1cc2c(cc1OC)-c1cc(=Nc3c(C)cc(C)cc3C)n(C)c(=O)n1CC2	23	

Test system: not listed separately
Assay: NS1 protein of Zika virus - qHTS assay to identify small molecule inhibitors in human HEK 293 cells (AID 1347053);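 also: plate controls were infected untreated cells for no effect and uninfected cells for full effect; nearly all actives have a fitted effect of over 55% in size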
Conditions: HEK293 ZIKV MR766 infection, NS1 TR-FRET, 24 h; series mostly up to 46.1 µM; activity change, negative = inhibition: at the top concentration
In short: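 HEK 293 cells, seeded 20 h at 37 C, were pretreated with compound 1 h, then infected with ZIKV MR766 (MOI = 0.5) for 24 h. NS1 was read by TR-FRET with two anti-NS1 antibodies, normalized to uninfected and infected wells.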

Structure (SMILES)	outcome	activity change, negative = inhibition [%]
Cc1ccc(/C(=C\CN2CCCC2)c2ccccn2)cc1	inactive	
C[N+](C)(C)CCCCCCCCCC[N+](C)(C)C	inactive	
CC[N+](C)(C)c1cccc(O)c1	inactive	
CC(N=C(NC#N)Nc1ccncc1)C(C)(C)C (centres undefined)	inactive	
CSc1ccc(C(=O)c2[nH]c(=O)[nH]c2C)cc1	inactive	
O=C(CCNNC(=O)c1ccncc1)NCc1ccccc1	inactive	
CCCN(CCC)CCc1cccc2c1CC(=O)N2	inactive	
CCCCNc1c(C(=O)OCC)c(C)nc2c1cnn2CC	inactive	
COCC(=O)O[C@]1(CCN(C)CCCc2nc3ccccc3[nH]2)CCc2cc(F)ccc2[C@@H]1C(C)C		-0.0227
CCN(CC)CC(=O)Nc1c(C)cccc1C	inactive	
CCN(CC)CCCN(c1ccccc1)C1Cc2ccccc2C1	inactive	
CN=C(NC#N)NCCSCc1nc[nH]c1C	inactive	
COc1ccc(CCN(C)CCCC(C#N)(c2cc(OC)c(OC)c(OC)c2)C(C)C)cc1OC (centres undefined)	inactive	
O=c1[nH]c(=O)n([C@H]2C[C@H](O)[C@@H](CO)O2)cc1Br	inactive	
c1ccc2c(c1)CCCC2C1=NCCN1 (centres undefined)	inactive	
C[C@]12CCC(=O)C=C1CC[C@@H]1[C@@H]2CC[C@@]2(C)[C@H]1CC[C@]2(O)C(=O)CO	inactive	
C[C@]12CC[C@@H]3c4ccc(O)cc4C[C@@H](CCCCCCCCCS(=O)CCCC(F)(F)C(F)(F)F)[C@H]3[C@@H]1CC[C@@H]2O (some centres undefined)	inactive	

Structure (SMILES)	outcome	activity change, negative = inhibition [%]
CCCCCCCC/C=C\CCCCCCCC(=O)NCc1ccc(O)c(OC)c1	inactive	
CC(C)[N+](C)(CCOC(=O)C1c2ccccc2Oc2ccccc21)C(C)C	inactive	
CN(C)CCCN1c2ccccc2Sc2ccccc21	inactive	
NC1=NCC2c3ccccc3Cc3ccccc3N12 (centres undefined)	inactive	
Cc1nc2c([nH]1)c(=O)n(C)c(=O)n2Cc1ccco1	inactive	
O=C(O)CCCCCCCC(=O)O	inactive	
OCCN1CCN(CCCN2c3ccccc3C=Cc3ccccc32)CC1	inactive	
CC(C)(C)NCC(O)c1cc(O)cc(O)c1 (centres undefined)	inactive	
CN(C)[C@@H]1C(=O)C(C(N)=O)=C(O)[C@@]2(O)C(=O)C3=C(O)c4c(O)ccc(Cl)c4[C@@H](O)[C@H]3C[C@@H]12	inactive	
NC(N)=NC(=O)Cc1c(Cl)cccc1Cl	inactive	
CN(C)CC[C@@H](c1ccc(Br)cc1)c1ccccn1	inactive	
CC(=O)Nc1nnc(S(N)(=O)=O)s1	inactive	
Fc1ccc(C(c2ccc(F)cc2)N2CCN(C/C=C/c3ccccc3)CC2)cc1		10.1
CC(=O)OCC1=C(C(=O)O)N2C(=O)[C@@H](NC(=O)Cc3cccs3)[C@H]2SC1	inactive	
Cc1ccc(S(=O)(=O)NC(=O)NN2CCCCCC2)cc1	inactive	
NC/C=C/C(=O)O		-10.7

Biological target: Tyrosine-protein phosphatase non-receptor type substrate 1 (Homo sapiens) + Leukocyte surface antigen CD47 (Homo sapiens) (UniProt P78324+Q08722)
Assay: CD47-SIRPalpha protein protein interaction - LANCE assay qHTS validation (AID 1347057; active = well fitted curve in the direction sought with a large enough effect in the signal ratio, with a control signal flat, not every such curve was filed as active; the % refers to the signal ratio; also: 0% is about no effect)
Conditions: Recombinant CD47-His / biotin-SIRPalpha, TR-FRET ratio; series mostly up to 38.3 µM; activity change, negative = inhibition: at the top concentration
In short: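 First, His-tagged CD47 and Eu-labelled anti-His antibody met the compound for 30 min; next, site-specifically biotinylated SIRPalpha was added for 30 min; finally streptavidin-APC was added before reading the TR-FRET ratio.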

Tyrosine-protein phosphatase non-receptor type substrate 1 (Homo sapiens) + Leukocyte surface antigen CD47 (Homo sapiens), sequence (P78324 whole entry, looked up): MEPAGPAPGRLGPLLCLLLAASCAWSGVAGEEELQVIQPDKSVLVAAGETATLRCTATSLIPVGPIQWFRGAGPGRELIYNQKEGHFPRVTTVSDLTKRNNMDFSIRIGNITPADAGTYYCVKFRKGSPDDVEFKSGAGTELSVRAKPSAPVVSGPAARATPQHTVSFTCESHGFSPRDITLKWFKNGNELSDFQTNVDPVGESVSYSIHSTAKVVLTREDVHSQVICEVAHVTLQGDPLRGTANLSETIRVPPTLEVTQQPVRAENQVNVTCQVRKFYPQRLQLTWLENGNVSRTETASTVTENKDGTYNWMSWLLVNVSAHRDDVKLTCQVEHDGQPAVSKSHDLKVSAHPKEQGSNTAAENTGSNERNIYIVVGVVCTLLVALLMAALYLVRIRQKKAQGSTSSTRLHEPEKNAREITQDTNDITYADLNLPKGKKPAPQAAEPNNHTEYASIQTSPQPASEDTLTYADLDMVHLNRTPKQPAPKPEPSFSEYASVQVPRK
Tyrosine-protein phosphatase non-receptor type substrate 1 (Homo sapiens) + Leukocyte surface antigen CD47 (Homo sapiens), sequence (Q08722 whole entry, looked up): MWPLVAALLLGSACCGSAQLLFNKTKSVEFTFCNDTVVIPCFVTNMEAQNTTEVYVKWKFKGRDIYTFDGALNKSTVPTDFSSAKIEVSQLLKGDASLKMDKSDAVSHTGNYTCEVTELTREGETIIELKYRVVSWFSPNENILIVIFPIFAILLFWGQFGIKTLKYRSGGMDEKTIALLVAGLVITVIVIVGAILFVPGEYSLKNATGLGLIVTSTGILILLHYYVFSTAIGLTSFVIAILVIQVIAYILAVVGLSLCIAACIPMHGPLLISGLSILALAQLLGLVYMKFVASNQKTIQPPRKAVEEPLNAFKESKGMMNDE

Structure (SMILES)	activity change, negative = inhibition [%]
Cc1ccc(/C(=C\CN2CCCC2)c2ccccn2)cc1	1.25
C[N+](C)(C)CCCCCCCCCC[N+](C)(C)C	1.8
CC[N+](C)(C)c1cccc(O)c1	-1.24
CC(N=C(NC#N)Nc1ccncc1)C(C)(C)C (centres undefined)	0.958
CSc1ccc(C(=O)c2[nH]c(=O)[nH]c2C)cc1	0.412
O=C(CCNNC(=O)c1ccncc1)NCc1ccccc1	0.704
CCCN(CCC)CCc1cccc2c1CC(=O)N2	1.14
CCCCNc1c(C(=O)OCC)c(C)nc2c1cnn2CC	-0.648
COCC(=O)O[C@]1(CCN(C)CCCc2nc3ccccc3[nH]2)CCc2cc(F)ccc2[C@@H]1C(C)C	2.51
Nc1ncn([C@@H]2O[C@H](CO)[C@@H](O)[C@H]2O)c(=O)n1	2.91
CCN(CC)CC(=O)Nc1c(C)cccc1C	2.54
CCN(CC)CCCN(c1ccccc1)C1Cc2ccccc2C1	0.352
CN=C(NC#N)NCCSCc1nc[nH]c1C	-0.308
COc1ccc(CCN(C)CCCC(C#N)(c2cc(OC)c(OC)c(OC)c2)C(C)C)cc1OC (centres undefined)	1.63
O=c1[nH]c(=O)n([C@H]2C[C@H](O)[C@@H](CO)O2)cc1Br	0.0447
C[C@]12CCC(=O)C=C1CC[C@@H]1[C@@H]2CC[C@@]2(C)[C@H]1CC[C@]2(O)C(=O)CO	0.308
C[C@]12CC[C@@H]3c4ccc(O)cc4C[C@@H](CCCCCCCCCS(=O)CCCC(F)(F)C(F)(F)F)[C@H]3[C@@H]1CC[C@@H]2O (some centres undefined)	0.409

Structure (SMILES)	activity change, negative = inhibition [%]
CCCCCCCC/C=C\CCCCCCCC(=O)NCc1ccc(O)c(OC)c1	1.24
CC(C)[N+](C)(CCOC(=O)C1c2ccccc2Oc2ccccc21)C(C)C	1.23
CN(C)CCCN1c2ccccc2Sc2ccccc21	3.57
NC1=NCC2c3ccccc3Cc3ccccc3N12 (centres undefined)	0.547
Cc1nc2c([nH]1)c(=O)n(C)c(=O)n2Cc1ccco1	1.58
O=C(O)CCCCCCCC(=O)O	0
OCCN1CCN(CCCN2c3ccccc3C=Cc3ccccc32)CC1	0.132
CC(C)(C)NCC(O)c1cc(O)cc(O)c1 (centres undefined)	1.8
CN(C)[C@@H]1C(=O)C(C(N)=O)=C(O)[C@@]2(O)C(=O)C3=C(O)c4c(O)ccc(Cl)c4[C@@H](O)[C@H]3C[C@@H]12	0.923
NC(N)=NC(=O)Cc1c(Cl)cccc1Cl	0.44
CC(=O)Nc1nnc(S(N)(=O)=O)s1	2.53
COc1cc2c(cc1OC)-c1cc(=Nc3c(C)cc(C)cc3C)n(C)c(=O)n1CC2	0.176
Fc1ccc(C(c2ccc(F)cc2)N2CCN(C/C=C/c3ccccc3)CC2)cc1	0.308
CC(=O)OCC1=C(C(=O)O)N2C(=O)[C@@H](NC(=O)Cc3cccs3)[C@H]2SC1	2.54
Cc1ccc(S(=O)(=O)NC(=O)NN2CCCCCC2)cc1	1.89
NC/C=C/C(=O)O	1.1
